# From publication PMC11006913
# Changes are numbered by the printed parent chain.
# Columns and labels:
# Assay in all cases: PBM; 200 nM protein, PBS
# Conditions in all cases: dsDNA, one strand shown
# [1] = target: HOXC9 (Homo sapiens, UniProt P31274 178-260, K195R)
# [2] = target: ALX4 (Homo sapiens, UniProt Q9H161 200-286)
# [3] = target: T1, PAX4 (Homo sapiens, UniProt O43316 9-242, R200K)
# T1 sequence: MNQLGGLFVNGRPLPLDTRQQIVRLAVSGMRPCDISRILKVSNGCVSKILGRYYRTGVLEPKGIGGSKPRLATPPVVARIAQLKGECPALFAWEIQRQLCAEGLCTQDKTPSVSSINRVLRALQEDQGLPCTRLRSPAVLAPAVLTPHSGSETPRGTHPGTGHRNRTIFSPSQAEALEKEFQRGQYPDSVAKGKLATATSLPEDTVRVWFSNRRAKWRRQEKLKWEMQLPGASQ
# [4] = target: PRRX1 (Homo sapiens, UniProt P54821 80-166, F113S)
# Sequence of PRRX1 (Homo sapiens, UniProt P54821 80-166, F113S) (P54821 80-166 F113S): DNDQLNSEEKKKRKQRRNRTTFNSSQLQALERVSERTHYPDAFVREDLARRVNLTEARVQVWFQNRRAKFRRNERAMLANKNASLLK
# [5] = target: T2, PAX4 (Homo sapiens, UniProt O43316 9-242)
# T2 sequence: T1 sequence with K192R
# [6] = target: ALX4 (Homo sapiens, UniProt Q9H161 200-286, Q225E)
# Sequence of ALX4 (Homo sapiens, UniProt Q9H161 200-286, Q225E) (Q9H161 200-286 Q225E): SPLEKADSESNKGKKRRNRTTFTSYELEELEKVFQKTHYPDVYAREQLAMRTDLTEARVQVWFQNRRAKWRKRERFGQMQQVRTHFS
# [7] = target: HOXC9 (Homo sapiens, UniProt P31274 178-260)
# Sequence of HOXC9 (Homo sapiens, UniProt P31274 178-260) (P31274 178-260): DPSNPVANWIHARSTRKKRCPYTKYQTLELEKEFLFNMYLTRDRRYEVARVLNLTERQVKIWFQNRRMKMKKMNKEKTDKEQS
# [8] = target: ALX1 (Homo sapiens, UniProt Q15699 118-204, L144V)
# Sequence of ALX1 (Homo sapiens, UniProt Q15699 118-204, L144V) (Q15699 118-204 L144V): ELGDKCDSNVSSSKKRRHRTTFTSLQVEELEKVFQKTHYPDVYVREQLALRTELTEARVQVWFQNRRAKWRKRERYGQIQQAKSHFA
# [9] = target: ALX3 (Homo sapiens, UniProt O95076 139-225, N203Q)
# Sequence of ALX3 (Homo sapiens, UniProt O95076 139-225, N203Q) (O95076 139-225 N203Q): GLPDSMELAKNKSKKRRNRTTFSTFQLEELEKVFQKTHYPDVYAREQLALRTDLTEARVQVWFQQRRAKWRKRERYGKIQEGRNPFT
# [10] = target: T3, PAX4 (Homo sapiens, UniProt O43316 9-242, R200Q)
# T3 sequence: T1 sequence with K192Q
# [11] = target: HOXC9 (Homo sapiens, UniProt P31274 178-260, R193K)
# Sequence of HOXC9 (Homo sapiens, UniProt P31274 178-260, R193K) (P31274 178-260 R193K): as the sequence (P31274 178-260) above, with R16K counted along it
# [12] = target: ALX1 (Homo sapiens, UniProt Q15699 118-204, L144R)
# Sequence of ALX1 (Homo sapiens, UniProt Q15699 118-204, L144R) (Q15699 118-204 L144R): as the sequence (Q15699 118-204 L144V) above, with V27R counted along it
# [13] = target: T4, PAX4 (Homo sapiens, UniProt O43316 9-242, F177V)
# T4 sequence: T1 sequence with F169V, K192R
# [14] = target: ALX3 (Homo sapiens, UniProt O95076 139-225)
# Sequence of ALX3 (Homo sapiens, UniProt O95076 139-225) (O95076 139-225): as the sequence (O95076 139-225 N203Q) above, with Q65N counted along it
# [15] = target: T5, PAX4 (Homo sapiens, UniProt O43316 9-242, F177Y)
# T5 sequence: T1 sequence with F169Y, K192R
# [16] = target: PROP1 (Homo sapiens, UniProt O75360 56-141)
# Sequence of PROP1 (Homo sapiens, UniProt O75360 56-141) (O75360 56-141): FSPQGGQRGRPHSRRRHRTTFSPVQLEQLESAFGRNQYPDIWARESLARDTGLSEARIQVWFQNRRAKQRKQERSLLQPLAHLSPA
# [17] = target: PROP1 (Homo sapiens, UniProt O75360 56-141, R99H)
# Sequence of PROP1 (Homo sapiens, UniProt O75360 56-141, R99H) (O75360 56-141 R99H): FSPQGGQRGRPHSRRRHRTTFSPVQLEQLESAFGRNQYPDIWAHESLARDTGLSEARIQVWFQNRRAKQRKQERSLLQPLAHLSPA
# [18] = target: ALX3 (Homo sapiens, UniProt O95076 139-225, L168Q)
# Sequence of ALX3 (Homo sapiens, UniProt O95076 139-225, L168Q) (O95076 139-225 L168Q): as the sequence (O95076 139-225 N203Q) above, with L30Q, Q65N counted along it
# [19] = target: HOXC9 (Homo sapiens, UniProt P31274 178-260, R222W)
# Sequence of HOXC9 (Homo sapiens, UniProt P31274 178-260, R222W) (P31274 178-260 R222W): as the sequence (P31274 178-260) above, with R45W counted along it
# [20] = target: ALX3 (Homo sapiens, UniProt O95076 139-225, L168V)
# Sequence of ALX3 (Homo sapiens, UniProt O95076 139-225, L168V) (O95076 139-225 L168V): as the sequence (O95076 139-225 N203Q) above, with L30V, Q65N counted along it
# [21] = target: PROP1 (Homo sapiens, UniProt O75360 56-141, F88S)
# Sequence of PROP1 (Homo sapiens, UniProt O75360 56-141, F88S) (O75360 56-141 F88S): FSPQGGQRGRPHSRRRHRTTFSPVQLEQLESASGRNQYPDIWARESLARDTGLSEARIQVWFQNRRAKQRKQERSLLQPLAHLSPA
# [22] = target: T6, PAX4 (Homo sapiens, UniProt O43316 9-242, R227W)
# T6 sequence: T1 sequence with K192R, R219W
# [23] = target: ALX3 (Homo sapiens, UniProt O95076 139-225, N203S)
# Sequence of ALX3 (Homo sapiens, UniProt O95076 139-225, N203S) (O95076 139-225 N203S): as the sequence (O95076 139-225 N203Q) above, with Q65S counted along it
# [24] = target: PRRX1 (Homo sapiens, UniProt P54821 80-166)
# Sequence of PRRX1 (Homo sapiens, UniProt P54821 80-166) (P54821 80-166): as the sequence (P54821 80-166 F113S) above, with S34F counted along it
# [25] = target: HOXC10 (Homo sapiens, UniProt Q9NYD6 254-340)
# Sequence of HOXC10 (Homo sapiens, UniProt Q9NYD6 254-340) (Q9NYD6 254-340): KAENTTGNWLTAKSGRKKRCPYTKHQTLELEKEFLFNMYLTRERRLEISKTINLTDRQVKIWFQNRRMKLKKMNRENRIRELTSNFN
# [26] = target: MSX2 (Homo sapiens, UniProt P35548 130-214, R199I)
# Sequence of MSX2 (Homo sapiens, UniProt P35548 130-214, R199I) (P35548 130-214 R199I): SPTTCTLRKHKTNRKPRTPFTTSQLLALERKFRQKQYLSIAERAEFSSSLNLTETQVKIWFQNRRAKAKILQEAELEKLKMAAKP
# [27] = target: HOXC10 (Homo sapiens, UniProt Q9NYD6 254-340, K271E)
# Sequence of HOXC10 (Homo sapiens, UniProt Q9NYD6 254-340, K271E) (Q9NYD6 254-340 K271E): as the sequence (Q9NYD6 254-340) above, with K18E counted along it
# [28] = target: MSX2 (Homo sapiens, UniProt P35548 130-214)
# Sequence of MSX2 (Homo sapiens, UniProt P35548 130-214) (P35548 130-214): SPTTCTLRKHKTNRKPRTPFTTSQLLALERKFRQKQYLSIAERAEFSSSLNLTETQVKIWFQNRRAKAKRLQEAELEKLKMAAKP
# [29] = target: MSX2 (Homo sapiens, UniProt P35548 130-214, F161Y)
# Sequence of MSX2 (Homo sapiens, UniProt P35548 130-214, F161Y) (P35548 130-214 F161Y): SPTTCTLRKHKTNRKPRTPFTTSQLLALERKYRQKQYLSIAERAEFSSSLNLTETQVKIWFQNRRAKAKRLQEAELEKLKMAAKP
# [30] = target: HOXA4 (Homo sapiens, UniProt Q00056 201-287, W262R)
# Sequence of HOXA4 (Homo sapiens, UniProt Q00056 201-287, W262R) (Q00056 201-287 W262R): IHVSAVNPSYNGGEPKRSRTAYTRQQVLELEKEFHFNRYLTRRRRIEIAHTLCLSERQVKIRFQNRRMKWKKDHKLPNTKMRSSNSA
# [31] = target: HOXA4 (Homo sapiens, UniProt Q00056 201-287)
# Sequence of HOXA4 (Homo sapiens, UniProt Q00056 201-287) (Q00056 201-287): as the sequence (Q00056 201-287 W262R) above, with R62W counted along it
# [32] = target: HOXA4 (Homo sapiens, UniProt Q00056 201-287, W262F)
# Sequence of HOXA4 (Homo sapiens, UniProt Q00056 201-287, W262F) (Q00056 201-287 W262F): as the sequence (Q00056 201-287 W262R) above, with R62F counted along it
# [33] = target: HOXB6 (Homo sapiens, UniProt P17509 132-218, K202E)
# Sequence of HOXB6 (Homo sapiens, UniProt P17509 132-218, K202E) (P17509 132-218 K202E): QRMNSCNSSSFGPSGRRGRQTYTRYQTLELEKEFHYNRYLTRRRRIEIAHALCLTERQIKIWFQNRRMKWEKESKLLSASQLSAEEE
# [34] = target: HOXB6 (Homo sapiens, UniProt P17509 132-218)
# Sequence of HOXB6 (Homo sapiens, UniProt P17509 132-218) (P17509 132-218): as the sequence (P17509 132-218 K202E) above, with E71K counted along it
# Sequence of HOXC9 (Homo sapiens, UniProt P31274 178-260, K195R) (P31274 178-260 K195R): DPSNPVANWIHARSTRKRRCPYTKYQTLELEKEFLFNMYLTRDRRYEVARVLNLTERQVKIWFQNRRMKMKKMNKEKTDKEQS
# Sequence of ALX4 (Homo sapiens, UniProt Q9H161 200-286) (Q9H161 200-286): as the sequence (Q9H161 200-286 Q225E) above, with E26Q counted along it
sequence,measurement,setting,value
TAATTTAA,binding signal,[1],"12.2 upbm affinity estimate (log intensity, higher = more binding, comparable within an allelic series)"
same,binding signal,[2],"13.7 upbm affinity estimate (log intensity, higher = more binding, comparable within an allelic series)"
same,binding signal,[3],"11.7 upbm affinity estimate (log intensity, higher = more binding, comparable within an allelic series)"
same,binding signal,[4],"11.2 upbm affinity estimate (log intensity, higher = more binding, comparable within an allelic series)"
same,binding signal,[5],"12.2 upbm affinity estimate (log intensity, higher = more binding, comparable within an allelic series)"
same,binding signal,[6],"12.7 upbm affinity estimate (log intensity, higher = more binding, comparable within an allelic series)"
same,binding signal,[7],"12.2 upbm affinity estimate (log intensity, higher = more binding, comparable within an allelic series)"
same,binding signal,[8],"11.4 upbm affinity estimate (log intensity, higher = more binding, comparable within an allelic series)"
same,binding signal,[9],"8.49 upbm affinity estimate (log intensity, higher = more binding, comparable within an allelic series)"
same,binding signal,[10],"11.9 upbm affinity estimate (log intensity, higher = more binding, comparable within an allelic series)"
same,binding signal,[11],"12.2 upbm affinity estimate (log intensity, higher = more binding, comparable within an allelic series)"
same,binding signal,[12],"11.1 upbm affinity estimate (log intensity, higher = more binding, comparable within an allelic series)"
same,binding signal,[13],"10.6 upbm affinity estimate (log intensity, higher = more binding, comparable within an allelic series)"
same,binding signal,[14],"12.4 upbm affinity estimate (log intensity, higher = more binding, comparable within an allelic series)"
same,binding signal,[15],"11 upbm affinity estimate (log intensity, higher = more binding, comparable within an allelic series)"
same,binding signal,[16],"11 upbm affinity estimate (log intensity, higher = more binding, comparable within an allelic series)"
same,binding signal,[17],"10.6 upbm affinity estimate (log intensity, higher = more binding, comparable within an allelic series)"
same,binding signal,[18],"10.2 upbm affinity estimate (log intensity, higher = more binding, comparable within an allelic series)"
same,binding signal,[19],"10.9 upbm affinity estimate (log intensity, higher = more binding, comparable within an allelic series)"
same,binding signal,[20],"9.7 upbm affinity estimate (log intensity, higher = more binding, comparable within an allelic series)"
same,binding signal,[21],"7.76 upbm affinity estimate (log intensity, higher = more binding, comparable within an allelic series)"
same,binding signal,[22],"10.9 upbm affinity estimate (log intensity, higher = more binding, comparable within an allelic series)"
same,binding signal,[23],"8.64 upbm affinity estimate (log intensity, higher = more binding, comparable within an allelic series)"
same,binding signal,[24],"13.3 upbm affinity estimate (log intensity, higher = more binding, comparable within an allelic series)"
ATATTGAC,binding signal,[1],"11.1 upbm affinity estimate (log intensity, higher = more binding, comparable within an allelic series)"
same,binding signal,[4],"10.1 upbm affinity estimate (log intensity, higher = more binding, comparable within an allelic series)"
same,binding signal,[7],"11.1 upbm affinity estimate (log intensity, higher = more binding, comparable within an allelic series)"
same,binding signal,[11],"11.1 upbm affinity estimate (log intensity, higher = more binding, comparable within an allelic series)"
same,binding signal,[24],"11.4 upbm affinity estimate (log intensity, higher = more binding, comparable within an allelic series)"
AGCCCTCC,binding signal,[1],"9.66 upbm affinity estimate (log intensity, higher = more binding, comparable within an allelic series)"
same,binding signal,[25],"10 upbm affinity estimate (log intensity, higher = more binding, comparable within an allelic series)"
same,binding signal,[7],"9.73 upbm affinity estimate (log intensity, higher = more binding, comparable within an allelic series)"
same,binding signal,[26],"9.53 upbm affinity estimate (log intensity, higher = more binding, comparable within an allelic series)"
same,binding signal,[9],"7.79 upbm affinity estimate (log intensity, higher = more binding, comparable within an allelic series)"
same,binding signal,[11],"9.66 upbm affinity estimate (log intensity, higher = more binding, comparable within an allelic series)"
same,binding signal,[27],"10 upbm affinity estimate (log intensity, higher = more binding, comparable within an allelic series)"
same,binding signal,[28],"9.44 upbm affinity estimate (log intensity, higher = more binding, comparable within an allelic series)"
same,binding signal,[14],"7.83 upbm affinity estimate (log intensity, higher = more binding, comparable within an allelic series)"
same,binding signal,[18],"7.75 upbm affinity estimate (log intensity, higher = more binding, comparable within an allelic series)"
same,binding signal,[19],"9.65 upbm affinity estimate (log intensity, higher = more binding, comparable within an allelic series)"
same,binding signal,[20],"7.79 upbm affinity estimate (log intensity, higher = more binding, comparable within an allelic series)"
same,binding signal,[29],"9.49 upbm affinity estimate (log intensity, higher = more binding, comparable within an allelic series)"
same,binding signal,[23],"7.76 upbm affinity estimate (log intensity, higher = more binding, comparable within an allelic series)"
CAGCCTTC,binding signal,[1],"9.4 upbm affinity estimate (log intensity, higher = more binding, comparable within an allelic series)"
same,binding signal,[25],"9.83 upbm affinity estimate (log intensity, higher = more binding, comparable within an allelic series)"
same,binding signal,[3],"9.16 upbm affinity estimate (log intensity, higher = more binding, comparable within an allelic series)"
same,binding signal,[5],"9.3 upbm affinity estimate (log intensity, higher = more binding, comparable within an allelic series)"
same,binding signal,[7],"9.46 upbm affinity estimate (log intensity, higher = more binding, comparable within an allelic series)"
same,binding signal,[9],"7.71 upbm affinity estimate (log intensity, higher = more binding, comparable within an allelic series)"
same,binding signal,[10],"9.32 upbm affinity estimate (log intensity, higher = more binding, comparable within an allelic series)"
same,binding signal,[11],"9.41 upbm affinity estimate (log intensity, higher = more binding, comparable within an allelic series)"
same,binding signal,[13],"9.05 upbm affinity estimate (log intensity, higher = more binding, comparable within an allelic series)"
same,binding signal,[27],"9.85 upbm affinity estimate (log intensity, higher = more binding, comparable within an allelic series)"
same,binding signal,[14],"7.49 upbm affinity estimate (log intensity, higher = more binding, comparable within an allelic series)"
same,binding signal,[15],"9.15 upbm affinity estimate (log intensity, higher = more binding, comparable within an allelic series)"
same,binding signal,[18],"7.82 upbm affinity estimate (log intensity, higher = more binding, comparable within an allelic series)"
same,binding signal,[19],"9.69 upbm affinity estimate (log intensity, higher = more binding, comparable within an allelic series)"
same,binding signal,[20],"7.71 upbm affinity estimate (log intensity, higher = more binding, comparable within an allelic series)"
same,binding signal,[22],"9.26 upbm affinity estimate (log intensity, higher = more binding, comparable within an allelic series)"
same,binding signal,[23],"7.68 upbm affinity estimate (log intensity, higher = more binding, comparable within an allelic series)"
AGTCTTTA,binding signal,[30],"10.2 upbm affinity estimate (log intensity, higher = more binding, comparable within an allelic series)"
same,binding signal,[31],"11.2 upbm affinity estimate (log intensity, higher = more binding, comparable within an allelic series)"
same,binding signal,[32],"10.4 upbm affinity estimate (log intensity, higher = more binding, comparable within an allelic series)"
TAAGATGA,binding signal,[1],"10.9 upbm affinity estimate (log intensity, higher = more binding, comparable within an allelic series)"
same,binding signal,[33],"9.54 upbm affinity estimate (log intensity, higher = more binding, comparable within an allelic series)"
same,binding signal,[7],"10.7 upbm affinity estimate (log intensity, higher = more binding, comparable within an allelic series)"
same,binding signal,[9],"8.17 upbm affinity estimate (log intensity, higher = more binding, comparable within an allelic series)"
same,binding signal,[11],"10.9 upbm affinity estimate (log intensity, higher = more binding, comparable within an allelic series)"
same,binding signal,[14],"9.17 upbm affinity estimate (log intensity, higher = more binding, comparable within an allelic series)"
same,binding signal,[19],"10.2 upbm affinity estimate (log intensity, higher = more binding, comparable within an allelic series)"
same,binding signal,[23],"8.25 upbm affinity estimate (log intensity, higher = more binding, comparable within an allelic series)"
same,binding signal,[34],"10.1 upbm affinity estimate (log intensity, higher = more binding, comparable within an allelic series)"
ACCGCCCG,binding signal,[1],"9.62 upbm affinity estimate (log intensity, higher = more binding, comparable within an allelic series)"
same,binding signal,[3],"9.22 upbm affinity estimate (log intensity, higher = more binding, comparable within an allelic series)"
same,binding signal,[5],"9.09 upbm affinity estimate (log intensity, higher = more binding, comparable within an allelic series)"
same,binding signal,[7],"9.79 upbm affinity estimate (log intensity, higher = more binding, comparable within an allelic series)"
same,binding signal,[10],"9.24 upbm affinity estimate (log intensity, higher = more binding, comparable within an allelic series)"
same,binding signal,[11],"9.6 upbm affinity estimate (log intensity, higher = more binding, comparable within an allelic series)"
same,binding signal,[13],"9.1 upbm affinity estimate (log intensity, higher = more binding, comparable within an allelic series)"
same,binding signal,[15],"9.01 upbm affinity estimate (log intensity, higher = more binding, comparable within an allelic series)"
same,binding signal,[19],"9.71 upbm affinity estimate (log intensity, higher = more binding, comparable within an allelic series)"
same,binding signal,[22],"9.19 upbm affinity estimate (log intensity, higher = more binding, comparable within an allelic series)"
AATAGGTG,binding signal,[30],"10.3 upbm affinity estimate (log intensity, higher = more binding, comparable within an allelic series)"
same,binding signal,[31],"11.3 upbm affinity estimate (log intensity, higher = more binding, comparable within an allelic series)"
same,binding signal,[32],"10.3 upbm affinity estimate (log intensity, higher = more binding, comparable within an allelic series)"
